Measured potencies and affinities stand elsewhere. The source made the active and inactive calls. How the calls were made is not given here.

This is an account of results in PubChem BioAssay AID720561 (Broad Institute, 2013).

The experiment can be described thus: HIF luciferase reporter inhibitors, dose response, ARNT-TACC3 inhibitor project, cell-based, dry powder samples, luminescence, 2158-07 (AID 720561).

With `Cc1ccc(C(=O)Nc2nc(-c3ccccn3)cs2)cc1S(=O)(=O)N1CCOCC1`, the call was inactive.
Regarding `O=C(CSc1ccc(-c2ccccn2)nn1)Nc1ccccc1`, the compound was classed as inactive.
For `FC(F)(F)c1cc(-c2nn[nH]n2)cc(C(F)(F)F)c1`, the result was inactive.
In the case of `C=CC1=C(C(=O)O)N2C(=O)[C@@H](NC(=O)/C(=N\O)c3csc(N)n3)[C@H]2SC1` (stereo in doubt), the compound was classed as inactive.
Turning to `Cc1c(C(=O)N(C)C)sc2nc(-c3ccccn3)[nH]c(=O)c12`, the compound was called inactive.
`CC1CCN(S(=O)(=O)c2ccc(C(=O)Nc3nnc(-c4ccccn4)o3)cc2)CC1`: the compound was called inactive.
On to `O=C(CSc1ccc(-c2ccccn2)nn1)N1CCCC1`, for which the compound was classed as inactive.
On to `O=C(CSc1ccc(-c2ccccn2)nn1)NC1CCCCC1`, for which the compound was called inactive.
As to `CC1CCN(S(=O)(=O)c2ccc(C(=O)Nc3nnc(-c4ccno4)o3)cc2)CC1`, the result was inactive.
